# Experimental data reported in the supplement of paper PMC8866396.
# ± gives the standard deviation of the averaged measurements.
# Key:
# IL-6-GFP PC-9GR = experiment: cell viability (CCK-8 OD) relative to DMSO control (fraction of control); higher = more viable cells; conditions: compound concentration: 10 uM; treatment time: 48 h
# How it was run: (§1)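 In 96-well plates, 3000 cells/well of PC-9 or PC-9GR lung cancer cells with lentiviral IL-6-GFP overexpression received each compound of a purchased 510-compound library at a final 10 μM for 48 h. Viability, measured by CCK-8 absorbance, is each well's optical density relative to the vehicle control well. Data come from two independent replicates.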
# IL-6-GFP PC-9 = experiment: as above; conditions: compound concentration: 10 uM; treatment time: 48 h
# How it was run: as §1
Structure (SMILES),cell viability (IL-6-GFP PC-9GR),cell viability (IL-6-GFP PC-9)
CCN1CCN(Cc2ccc(Nc3ncc(F)c(-c4cc(F)c5nc(C)n(C(C)C)c5c4)n3)nc2)CC1 [Abemaciclib],0.668 ± 0.14,0.746 ± 0.094
"O=C(CCCCCCC(=O)Nc1ccccc1)NO [Vorinostat (SAHA, MK0683)]",0.449 ± 0.048,0.418 ± 0.095
CC(OCC1(c2ccccc2)CCC2(CCC(=O)N2)CN1)c1cc(C(F)(F)F)cc(C(F)(F)F)c1 (stereo not drawn) [Rolapitant],0.76 ± 0.035,0.853 ± 0.26
COc1c(-c2ccc3cc(NS(C)(=O)=O)ccc3c2)cc(-n2ccc(=O)[nH]c2=O)cc1C(C)(C)C [Dasabuvir(ABT-333)],0.7838 ± 0.0059,0.9253 ± 0.0086
CC(C(=O)O)c1ccc(CC2CCCC2=O)cc1 (stereo not drawn) [Loxoprofen],1.04 ± 0.028,1.29 ± 0.05
CC1CC2C3CCC4=CC(=O)C=CC4(C)C3(Cl)C(O)CC2(C)C1(OC(=O)c1ccco1)C(=O)CCl (stereo not drawn) [Mometasone furoate],1.12 ± 0.11,0.93 ± 0.076
OCc1ccccc1OC1OC(CO)C(O)C(O)C1O (stereo not drawn) [Salicin],1.49 ± 0.23,1.2 ± 0.097
CC(CN1c2ccccc2Sc2ccccc21)N(C)C.Cl (stereo not drawn) [Promethazine HCl],0.929 ± 0.013,1.05 ± 0.051
N#Cc1cc(NC(=O)C(=O)O)c(Cl)c(NC(=O)C(=O)O)c1.NC(CO)(CO)CO.NC(CO)(CO)CO [Lodoxamide Tromethamine],1.14 ± 0.25,1.09 ± 0.083
